This is part of a sample that, as a whole, favours compounds with a hit. Of some 83,000 tested, about 20% had one in any assay.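 Values shown are percent growth following 48 h exposure of cells in 96-well plates to a single concentration of compound; below 10 was considered active.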 Values without a mark were called inactive. The source made the active and inactive calls.

Holding throughout (assay): NCI-60 one-dose screen, 48 h (100 = growth as untreated, 0 = no growth, -100 = all killed)
What all share (conditions): 10 µM unless noted

Test [1] relates to SK-MEL-2 melanoma.
The subject of test [2] is EKVX NSCLC.
Test [3] has as its system SN12C renal.
The test system of test [4] is UO-31 renal.
Test [5] relates to TK-10 renal.
Test [6] deals with ACHN renal.
The subject of test [7] is CAKI-1 renal.
For test [8], the system named is A498 renal.
Test [9] concerns CCRF-CEM leukemia.
The subject of test [10] is MOLT-4 leukemia.
Test [11] concerns SR leukemia.
Test [12] concerns RPMI-8226 leukemia.
The subject of test [13] is OVCAR-8 ovarian.
The subject of test [14] is OVCAR-5 ovarian.
Test [15] deals with OVCAR-4 ovarian.
Test [16] deals with SK-OV-3 ovarian.
In test [17] the test system is IGROV1 ovarian.
Test [18] relates to OVCAR-3 ovarian.
The subject of test [19] is HS 578T breast.
The test system of test [20] is NCI/ADR-RES ovarian.

In the case of `CCCCCCCCCCCCCOC(=O)c1c(C)[nH]c(/C=C2\N=C(c3ccc[nH]3)C=C2OC)c1C`, the growth was -42.1% (active) in test [1]; 52.3% in test [2]; 40.7% in test [3]; -54.4% (active) in test [4]; 34.4% in [5]; 8.11% (active) in [6]. The growth in test [7] was -7.49% (active); in test [8], 10.3%; in [9] it was 17.8%; in test [10] it was 22.8%; in test [11], -10.8% (active); in test [12], 11.2%. Also, the growth in test [13] was 18.3%; in test [14], 44%; in [15] it was 55.8%; in test [16] it was 47.4%; in test [17], 22%; in test [18], 11.3%. Further, the growth is 18% in [19] and 22.5% in test [20].

Consider `C=C1C(=O)O[C@H]2[C@H]1CC/C(CNC(=O)c1c[nH]c3ccc(F)cc13)=C\CC[C@@]1(C)O[C@@H]21`, for which the growth in test [1] was 45.1%; in test [2], 60.3%; in [3], 47.5%; in test [4], -79.2% (active); in test [5], -51.7% (active); in test [6] it was -18% (active). The growth in test [7] was 16.2%; in test [8] it was 15.4%; in test [9] it was -21% (active); in [10] it was -39.7% (active); in test [11], -28.2% (active); in [12] it was -20.8% (active). Further, the growth was -33.3% (active) in test [13]; 19.6% in test [14]; 49% in test [15]; 81.7% in test [16]; 41.7% in [17]; -36.7% (active) in test [18]. Besides, the growth is 44% in [19] and 56.3% in test [20].

`C=CCn1c(SCC(=O)Nc2ccc(/C(C)=N/O)cc2)nnc1-c1cc(-c2ccc(S(N)(=O)=O)cc2)nc2ccccc12`: the growth is 83.7% in test [1]; 91.8% in test [2]; 77.7% in test [3]; 74.5% in test [4]; 121% in test [5]; 96.9% in test [6]. Besides, the growth was 51.9% in [7]; 89.2% in test [8]; 45.8% in test [9]; 37.9% in test [10]; 56.7% in [11]; 48.8% in [12]. Moreover, the growth was 54.7% in [13]; 93.5% in [14]; 66.2% in [15]; 109% in test [16]; 30.9% in [17]; 70.9% in test [18]. Further, the growth is 74.1% in [19] and 99% in [20].

Regarding `O=C1Nc2ccccc2/C1=C\c1c[nH]c2ccc(Br)cc12`, the growth in test [1] is 66.8%; in test [2] it was 79.5%; in test [3] it was 84.9%; in test [4] it was 46%; in [5], 75.3%; in test [6], 53.6%. Besides, the growth in test [7] is 55%; in test [8] it was 108%; in test [9], 66.1%; in test [10], 62.1%; in test [11], 72.4%; in test [12], 73.9%. The growth in [13] was 79.8%; in test [14] it was 80.4%; in [15] it was 54.7%; in test [16], 66.5%; in test [17], 61.5%; in test [18] it was 72.5%. Besides, the growth is 82.7% in test [19] and 57.7% in [20].

Turning to `COc1cc(/C=C2\CN(S(=O)(=O)c3ccccc3)C/C(=C\c3cc(CN4CCCCC4)c(O)c(OC)c3)C2=O)cc(CN2CCCCC2)c1O`, the growth in test [1] was 104%; in test [2] it was -36.4% (active); in test [3], -42.4% (active); in test [4], -96.6% (active); in test [5], -38.8% (active); in test [6], 27.9%. For the same compound, the growth is -89.2% (active) in test [7]; 95% in [8]; -2.62% (active) in test [9]; -20.6% (active) in test [10]; -18.6% (active) in [11]; -34.9% (active) in test [12]. For the same compound, the growth in test [13] was -25% (active); in [14], -66.6% (active); in test [15], -69.8% (active); in test [16] it was 108%; in test [17] it was -51.8% (active); in [18], -86.9% (active). Besides, the growth in [19] is 0.476% (active); in test [20], 5.04% (active).

As for `CN(C)CCCC1(c2ccc(F)cc2)OCc2cc(-c3cc4ccccc4s3)ccc21` (stereo not given), the growth is 72.3% in test [1]; 46.8% in test [2]; 37% in test [3]; 21% in test [4]; 60.5% in test [5]; 14.3% in test [6]. Besides, the growth was 21.4% in [7]; 81% in [8]; 4.59% (active) in test [9]; -8.07% (active) in test [10]; -15% (active) in test [11]; -3.17% (active) in test [12]. The growth was 7.22% (active) in [13]; 55.8% in test [14]; 16.8% in test [15]; 68% in [16]; -28% (active) in [17]; -29.1% (active) in test [18]. Further, the growth is 27.2% in test [19] and 23.7% in test [20].

For the compound `O=C(CCCCCCN1CC(=O)N2[C@H](c3ccc(Br)cc3)c3[nH]c4ccccc4c3C[C@@H]2C1=O)NO`, the growth is 60.3% in test [1]; 56.7% in test [2]; 56.6% in test [3]; 58.8% in [4]; 40.6% in [5]; 72.3% in test [6]. Moreover, the growth is 51.5% in test [7]; 67.4% in test [8]; 21% in test [9]; 5.86% (active) in test [10]; 24% in test [11]; 18% in test [12]. Moreover, the growth is 41.2% in [13]; 40.5% in test [14]; 67.5% in test [15]; 49.5% in test [16]; 23.9% in test [17]; 41.5% in test [18]. Moreover, the growth in [19] was 53%; in test [20], 89.6%.
